This passage reports binding signal results from article PMC8384837, “Expanding the binding specificity for RNA recognition by a PUF domain”.

Assay in all cases: yeast three-hybrid, YBZ-1, SC-Leu-His + 0.5 mM 3-AT, 4 days
Settings in all cases: tags: N-Gal4 AD-HA kept; label: inside an RPR1-promoter hybrid RNA with tandem MS2 sites; ssRNA

For one assay, the target named is T1, PUM1 PUF domain R6-LFC (Homo sapiens, UniProt Q14671 828-1176, N1043L;Y1044F;Q1047C).
T1 sequence: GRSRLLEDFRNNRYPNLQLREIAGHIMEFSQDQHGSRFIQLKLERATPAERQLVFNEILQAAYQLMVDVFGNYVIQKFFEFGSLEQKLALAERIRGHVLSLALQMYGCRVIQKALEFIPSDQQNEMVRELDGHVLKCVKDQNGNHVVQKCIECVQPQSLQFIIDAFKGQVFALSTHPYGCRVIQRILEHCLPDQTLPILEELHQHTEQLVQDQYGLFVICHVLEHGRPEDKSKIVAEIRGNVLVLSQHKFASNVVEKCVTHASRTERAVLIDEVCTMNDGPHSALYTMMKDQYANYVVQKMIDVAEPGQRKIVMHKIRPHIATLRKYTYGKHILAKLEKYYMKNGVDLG
The method, boiled down: (§1)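 Pumilio-1 PUF domain libraries, randomized at the three base-contacting residues of each repeat, were co-expressed with matching RNA elements from a centromeric plasmid in strain YBZ-1, which carries a LexA–MS2 coat fusion and a HIS3 reporter. Transformants grew for four days on SC-Leu (input) or on SC-Leu-His + 0.5 mM 3-AT (selection), and the repeat regions were PCR-amplified and Illumina-sequenced. The interaction score is the log change in variant frequency from input to selection. That logarithm is base 2, with a pseudocount of 1 where a variant was absent.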

In a further assay the target is PUM1 PUF domain R5-RSN (Homo sapiens, UniProt Q14671 828-1176, C1007R;R1008S;Q1011N). The method, boiled down:
as §1

For another assay, the target named is PUM1 PUF domain R8-KYP (Homo sapiens, UniProt Q14671 828-1176, N1122K;Q1126P). The method, boiled down:
as §1

A further assay addresses PUM1 PUF domain R4-RGY (Homo sapiens, UniProt Q14671 828-1176, N971R;H972G;Q975Y). The gist of the method:
as §1

A further assay deals with PUM1 PUF domain R8-KHF (Homo sapiens, UniProt Q14671 828-1176, N1122K;Y1123H;Q1126F). The method, boiled down:
as §1

Assay [1] has as its target PUM1 PUF domain R3-THE R4-TFR R7-NPG (Homo sapiens, UniProt Q14671 828-1176, C935T;R936H;Q939E;N971T;H972F;Q975R;S1079N;N1080P;E1083G). The method, boiled down: as §1
A further assay addresses PUM1 PUF domain R3-DNE (Homo sapiens, UniProt Q14671 828-1176, C935D;R936N;Q939E). The method, boiled down: as §1
The target of the next assay is PUM1 PUF domain R3-YRG (Homo sapiens, UniProt Q14671 828-1176, C935Y;Q939G). The method, boiled down: as §1
The target of the next assay is PUM1 PUF domain R5-RAI (Homo sapiens, UniProt Q14671 828-1176, C1007R;R1008A;Q1011I). The gist of the method: as §1
In another assay the target is PUM1 PUF domain R3-KPG (Homo sapiens, UniProt Q14671 828-1176, C935K;R936P;Q939G). The method, boiled down: as §1

PUM1 PUF domain R5-RAI, sequence (Q14671 828-1176 C1007R/R1008A/Q1011I): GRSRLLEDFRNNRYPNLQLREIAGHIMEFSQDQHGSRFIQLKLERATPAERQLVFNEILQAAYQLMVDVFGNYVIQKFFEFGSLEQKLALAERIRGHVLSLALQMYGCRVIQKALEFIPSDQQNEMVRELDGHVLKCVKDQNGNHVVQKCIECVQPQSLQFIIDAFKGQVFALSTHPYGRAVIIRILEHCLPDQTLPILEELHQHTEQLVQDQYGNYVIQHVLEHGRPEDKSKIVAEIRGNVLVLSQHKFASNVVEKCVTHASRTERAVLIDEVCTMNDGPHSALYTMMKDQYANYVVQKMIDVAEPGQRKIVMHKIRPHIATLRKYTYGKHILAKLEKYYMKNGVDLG
PUM1 PUF domain R3-DNE, sequence (Q14671 828-1176 C935D/R936N/Q939E): as the sequence (Q14671 828-1176 C1007R/R1008A/Q1011I) above, with C108D, R109N, Q112E, R180C, A181R, I184Q counted along it
PUM1 PUF domain R3-THE R4-TFR R7-NPG, sequence (Q14671 828-1176 C935T/R936H/Q939E/N971T/H972F/Q975R/S1079N/N1080P/E1083G): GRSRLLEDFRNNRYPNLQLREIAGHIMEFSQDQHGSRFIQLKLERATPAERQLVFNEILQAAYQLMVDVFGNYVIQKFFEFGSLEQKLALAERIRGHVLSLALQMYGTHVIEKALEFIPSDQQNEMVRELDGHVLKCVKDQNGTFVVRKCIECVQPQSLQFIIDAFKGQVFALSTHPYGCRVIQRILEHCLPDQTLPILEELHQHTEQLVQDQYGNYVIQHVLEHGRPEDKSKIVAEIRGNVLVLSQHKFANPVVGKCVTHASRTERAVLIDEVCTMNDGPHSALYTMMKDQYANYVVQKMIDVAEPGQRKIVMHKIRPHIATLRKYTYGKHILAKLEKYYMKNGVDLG
PUM1 PUF domain R3-YRG, sequence (Q14671 828-1176 C935Y/Q939G): as the sequence (Q14671 828-1176 C1007R/R1008A/Q1011I) above, with C108Y, Q112G, R180C, A181R, I184Q counted along it

For the sequence “GGCUAGAACUAGUGGAUCCCCCGGCGCCCGGCGGCUCGAGCCCGGGUAAGUGUAAAUAGUCUGCAUGCCGCCGGGCGCCAUGCCUGCAGGUCGACUCUAGAAAACAUG”, the binding signal with PUM1 PUF domain R6-LFC is 3.09 log2 enrichment (interaction score); with PUM1 PUF domain R5-RSN, 0.8 log2 enrichment (interaction score); with PUM1 PUF domain R8-KYP it was 4.91 log2 enrichment (interaction score); in the assay with PUM1 PUF domain R4-RGY, 5.07 log2 enrichment (interaction score).

Consider “GGCUAGAACUAGUGGAUCCCCCGGCGCCCGGCGGCUCGAGCCCGGGUAAGGGUAAAUAGUCUGCAUGCCGCCGGGCGCCAUGCCUGCAGGUCGACUCUAGAAAACAUG”, for which the binding signal with PUM1 PUF domain R8-KHF is 2.25 log2 enrichment (interaction score).

“GGCUAGAACUAGUGGAUCCCCCGGCGCCCGGCGGCUCGAGCCCGGGUAAGUUUACGUAGUCUGCAUGCCGCCGGGCGCCAUGCCUGCAGGUCGACUCUAGAAAACAUG”: the binding signal in [1] was 5.28 log2 enrichment (interaction score).

Regarding “GGCUAGAACUAGUGGAUCCCCCGGCGCCCGGCGGCUCGAGCCCGGGUAAGUGUAAGUAGUCUGCAUGCCGCCGGGCGCCAUGCCUGCAGGUCGACUCUAGAAAACAUG”, the results for the binding signal in the assay with PUM1 PUF domain R3-DNE and with PUM1 PUF domain R3-YRG were 3.35 log2 enrichment (interaction score) and 3.84 log2 enrichment (interaction score), respectively.

Regarding “GGCUAGAACUAGUGGAUCCCCCGGCGCCCGGCGGCUCGAGCCCGGGUAAGUGUCAAUAGUCUGCAUGCCGCCGGGCGCCAUGCCUGCAGGUCGACUCUAGAAAACAUG”, the binding signal is 3.76 log2 enrichment (interaction score) with PUM1 PUF domain R5-RSN and 0.78 log2 enrichment (interaction score) in the assay with PUM1 PUF domain R5-RAI.

For “GGCUAGAACUAGUGGAUCCCCCGGCGCCCGGCGGCUCGAGCCCGGGUAAGUGUUAAUAGUCUGCAUGCCGCCGGGCGCCAUGCCUGCAGGUCGACUCUAGAAAACAUG”, the binding signal with PUM1 PUF domain R5-RSN was 3.26 log2 enrichment (interaction score); in the assay with PUM1 PUF domain R5-RAI, 2.49 log2 enrichment (interaction score).

Turning to “GGCUAGAACUAGUGGAUCCCCCGGCGCCCGGCGGCUCGAGCCCGGGUAAGUGUAAUUAGUCUGCAUGCCGCCGGGCGCCAUGCCUGCAGGUCGACUCUAGAAAACAUG”, the binding signal in the assay with PUM1 PUF domain R3-KPG was 4.43 log2 enrichment (interaction score).
